Where “and” joins values, the source holds several entries; their conditions need not be identical. Equal entries are not always repeated. Screen size: about 5,500 compounds; about 2,000 (36%) were called active. Inconclusive results (about 18%) are left out. No stated cut-off is given here; in the data, active means normalized growth mostly below about 0.91 (no sharp cut-off); inconclusive means no clear call, values can overlap the other calls; inactive means mostly above about 0.92. The list shows a part of the results.
Assay: chemical genetic growth profiling, strain panel (AID 1159580);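 further: tested at 20 µM; growth read once vehicle control cultures reached saturation at 30 °C; 1 = growth at the plate median or of vehicle wells; lower values mean less growth of the strain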
Conditions: S. cerevisiae deletion strains, growth OD

Measured: normalized growth

NCC(=O)CCC(=O)O
inactive: locus YAL013W, strain DEP1, active compounds read low 1.01 | locus YAL021C, strain ccr4, active compounds read low 1 | locus YAL026C, strain drs2, active compounds read low 1.01 | locus YAL030W, strain snc1, active compounds read low 0.99 | locus YBL061C, strain skt5, active compounds read low 0.979 | locus YBR009C, strain hhf1, active compounds read low 1.03 | locus YBR021W, strain FUR4, active compounds read low 1.04 | locus YBR023C, strain chs3, active compounds read low 0.995 | locus YBR171W, strain sec66, active compounds read low 0.962 | locus YBR229C, strain ROT2, active compounds read low 1.02 | locus YBR231C, strain swc5, active compounds read low 0.968 | locus YBR279W, strain paf1, active compounds read low 0.997 | locus YCL011C, strain gbp2, active compounds read low 1 | locus YCL016C, strain dcc1, active compounds read low 0.998 | locus YCL029C, strain bik1, active compounds read low 0.995 | locus YCL061C, strain MRC1, active compounds read low 0.983 | locus YCL069W, strain vba3, active compounds read low 0.989 | locus YCR088W, strain abp1, active compounds read low 0.987 | locus YDL005C, strain med2, active compounds read low 0.96 | locus YDL035C, strain GPR1, active compounds read low 1.02 | locus YDL040C, strain nat1, active compounds read low 0.979 | locus YDL074C, strain BRE1, active compounds read low 1.02 | locus YDL101C, strain DUN1, active compounds read low 1.01 | locus YDL134C, strain PPH21, active compounds read low 1.01 | locus YDL185W, strain tfp1, active compounds read low 0.994 | locus YDL192W, strain arf1, active compounds read low 0.992 | locus YDR001C, strain nth1, active compounds read low 0.997 | locus YDR069C, strain doa4, active compounds read low 0.979 | locus YDR101C, strain arx1, active compounds read low 0.988 | locus YDR137W, strain rgp1, active compounds read low 0.979 | locus YDR150W, strain NUM1, active compounds read low 1.02 | locus YDR159W, strain sac3, active compounds read low 1 | locus YDR162C, strain NBP2, active compounds read low 1.01 | locus YDR195W, strain ref2 0.945 | locus YDR297W, strain sur2, active compounds read low 0.99 | locus YDR318W, strain mcm21, active compounds read low 0.978 | locus YDR334W, strain swr1, active compounds read low 0.984 | locus YDR335W, strain msn5, active compounds read low 0.995 | locus YDR388W, active compounds read low 0.986 | locus YDR392W, strain spt3, active compounds read low 1.05 | locus YDR502C, strain sam2, active compounds read low 0.995 | locus YEL003W, strain gim4, active compounds read low 0.992 | locus YEL037C, strain rad23, active compounds read low 0.979 | locus YEL061C, strain CIN8 (second series), active compounds read low 0.99 | locus YEL061C, strain CIN8, active compounds read low 1.01 | locus YER015W, strain faa2, active compounds read low 0.996 | locus YER016W, strain bim1, active compounds read low 1.01 | locus YER110C, active compounds read low 0.991 | locus YER111C, strain swi4, active compounds read low 0.972 | locus YER155C, strain BEM2 (second series), active compounds read low 0.955 | locus YER155C, strain BEM2, active compounds read low 1.01 | locus YER167W, strain BCK2, active compounds read low 1.01 | locus YFR010W, strain ubp6, active compounds read low 0.973 | locus YGL078C, strain dbp3, active compounds read low 0.99 | locus YGL086W, strain mad1, active compounds read low 1 | locus YGL167C, strain pmr1, active compounds read low 0.974 | locus YGL173C, strain kem1, active compounds read low 0.971 | locus YGL227W, strain vid30, active compounds read low 0.988 | locus YGL240W, strain doc1, active compounds read low 0.965 | locus YGL248W, strain PDE1, active compounds read low 1.01 | locus YGL253W, strain hxk2, active compounds read low 1.01 | locus YGR078C, strain PAC10, active compounds read low 1.02 | locus YGR135W, strain pre9, active compounds read low 0.982 | locus YGR229C, strain SMI1, active compounds read low 1.02 | locus YGR252W, strain gcn5, active compounds read low 0.975 | locus YHR013C, strain ard1, active compounds read low 0.964 | locus YHR027C, strain rpn1, active compounds read low 1 | locus YHR030C, strain SLT2, active compounds read low 1.01 and 1.03 | locus YHR079C, strain IRE1 (second series), active compounds read low 0.982 | locus YHR079C, strain IRE1, active compounds read low 1.03 | locus YHR094C, strain hxt1, active compounds read low 0.99 | locus YHR129C, strain ARP1, active compounds read low 1.01 | locus YHR142W, strain chs7, active compounds read low 0.981 | locus YHR200W, strain rpn10, active compounds read low 0.99 | locus YIL066C, strain RNR3, active compounds read low 1.02 | locus YIL073C, strain SPO22, active compounds read low 1.01 | locus YIL125W, strain kgd1, active compounds read low 0.997 | locus YIR030C, strain dcg1, active compounds read low 0.994 | locus YJL092W, strain hpr5, active compounds read low 0.969 | locus YJL095W, strain BCK1 (second series), active compounds read low 0.984 | locus YJL095W, strain BCK1, active compounds read low 1.01 and 1.03 | locus YJL115W, strain asf1, active compounds read low 0.967 | locus YJL129C, strain trk1, active compounds read low 0.98 | locus YJL134W, strain LCB3, active compounds read low 1.01 | locus YJL154C, strain vps35, active compounds read low 0.979 | locus YJL164C, strain tpk1, active compounds read low 1 | locus YJL166W, strain qcr8, active compounds read low 0.924 | locus YJL168C, strain set2, active compounds read low 0.984 | locus YJL187C, strain SWE1 (second series), active compounds read low 1.01 | locus YJL187C, strain SWE1, active compounds read low 0.982 | locus YJR043C, strain POL32, active compounds read low 1.01 | locus YJR066W, strain TOR1, active compounds read low 0.986

— PubChem BioAssay AID1159580 (chemical genetic matrix, 2015)
